# Screening results from PubChem BioAssay.
# A selection: hits, their analogues and other compounds. The true share with any hit is near 3.6%.
# ClpP mod: qHTS Assay for Activators of ClpP. ATP-dependent Clp protease proteolytic subunit (Bacillus subtilis (strain 168)), P80244. purified B. subtilis ClpP, FRET peptide cleavage, 20 min. Potency, µM (series often up to 57.5 µM), for the others: top-dose activity change, negative = active. 1.9% of 340,000 active. AID 651965, 2013; active = well fitted falling curve with a large enough effect; inconclusive = small, poorly fitted or top-dose-only effect; inactive = no such curve, though single readings can be large or run the other way; note: the source files actives as falling curves though it sought activators and does not explain the sign; nearly all actives have a fitted effect of over 65% in size
# Target sequence (P80244 whole entry, looked up): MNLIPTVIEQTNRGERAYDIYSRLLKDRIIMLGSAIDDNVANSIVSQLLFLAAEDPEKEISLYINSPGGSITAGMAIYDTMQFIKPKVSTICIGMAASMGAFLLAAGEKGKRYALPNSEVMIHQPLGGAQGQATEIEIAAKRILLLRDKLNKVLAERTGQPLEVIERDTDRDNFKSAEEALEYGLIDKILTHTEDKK
#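 Purified B. subtilis ClpP, 10 microg/mL final in Tris/HCl pH8 with KCl, BSA, glycerol and Tween-20, cleaved an Abz/nitrotyrosine-quenched decapeptide. Fluorescence (ex 320, em 430) was read at 0 and 20 min at room temperature. Delta was normalized to 5.8 microM ADEP and DMSO/no-enzyme controls.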
# Mm-Cpn inhibitor: M. maripaludis TRiC chaperonin inhibition | purified Mm-Cpn ATPase, ADP Transcreener TR-FRET | Potency, µM (top dose mostly 76.9 µM), for inactives: at the highest dose activity, negative = inhibition, hits mostly inhibitors | 0.031% of 330,000 active | AID 504842; note: % is set by controls: 0 for no effect and ±100 for the full control effect; nearly all actives have a fitted effect of over 80% in size
#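 Measured: ADP formation by purified Mm-CPN. Conditions: 25 nM protein, 10 uM ATP, Tris pH 7.4 with Mg2+, K+ and DTT, 37°C for 30 min. Detection: Transcreener HTRF after 30 min at room temperature.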
# Abeta rescue: A-beta toxicity reversal in yeast; AID 1347071; 0.063% of 410,000 active; Potency, µM (top dose mostly 46.1 µM), most hits filed as activators; yeast expressing A-beta42, growth rescue, OD600, 48 h; response scale: 0% DMSO, 100% iron-clioquinol control; note: nearly all actives have a fitted effect of over 55% in size
#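 Yeast A-beta toxicity model in growth medium with pinned compounds, 48 h at 30 C; growth read as absorbance at 600 nm. Normalized to FeCl3/clioquinol equimolar mix (positive) and DMSO (negative).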
# FUS suppressor: suppressors of FUS proteinopathy in yeast; S. cerevisiae FUS-expressing, growth rescue, OD600, 24 h; Potency, µM (series often up to 76.6 µM), hits mostly activators; 0.24% of 390,000 active; AID 1347120;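 note: plate controls were DMSO vehicle for no effect and reference control for full effect; nearly all actives have a fitted effect of over 55% in size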
#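 Read-out: OD at 600 nm after 24hr at 30C, reporting rescue of FUS-induced yeast toxicity. Cells at OD 0.005 in galactose (2%) minimal medium; compounds tested in a dilution series; CP55940 titration from 92uM final as control.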
# TDP43 rescue: TDP-43 toxicity inhibition in yeast. 1.8% of 410,000 active. TDP-43 expressing yeast growth rescue, BacTiter-Glo, 24 h. Potency, µM (doses to about 46.1 µM), without a hit: top-dose growth rescue (activation), actives largely listed as activators; note: % of control where 0% means no effect; nearly all actives have a fitted effect of over 50% in size
#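 Galactose-induced TDP-43 yeast, OD600=0.02, compound pinned; 24 hr, 30 deg C; BacTiter-Glo luminescence for growth. Inhibitors of TDP-43 toxicity read as activators.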
# aSyn yeast inh: rescues yeast growth from alpha-synuclein toxicity; Yeast expressing alpha-synuclein, growth rescue, BacTiter-Glo, 24 h; Potency, µM (titrated, usually from 46.1 µM), for the others: at the top dose growth rescue (activation), usual class: activators; 0.14% of 370,000 active; note: % of control where 0% means no effect; nearly all actives have a fitted effect of over 65% in size
#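 Galactose-induced alpha-syn yeast (OD600=0.02, raffinose-pregrown) + pinned cpd, 24 hr, 30 deg C; growth by BacTiter-Glo luminescence. Growth restoration scores as activation.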
# The depositor's hits bear a star; i = inactive; ? = inconclusive; . = no result given; [ ] = another dose, or the depositor's remark. Unless noted, calls come from the whole dose curve; as a rule, active = well fitted curve in the direction sought with a large enough effect; inconclusive = small, poorly fitted or top-dose-only effect, or another doubt; inactive = no such curve, though single readings can be large; an effect the other way counts as inactive or inconclusive. Potency is the fitted concentration of half-maximal effect.
SMILES,ClpP mod,Mm-Cpn inhibitor,Abeta rescue,FUS suppressor,TDP43 rescue,aSyn yeast inh
O=C(Oc1cccc(Nc2ncnc3ccccc23)c1)c1ccccc1Cl,32µM*,-1%,i,i,?,-8%
CC(C)(C)c1ccc(CC(=O)N2CCC2(C)C(=O)Nc2cnc3ccccc3c2)cc1 (centres undefined),-9%,.,i,?,18µM*,?
CCc1ccc(CNC(=O)c2cnc(N3CCCCC3)c3ccccc23)cc1,32µM*,.,i,i,9%,.
CN(Cc1ccccc1)C(=O)c1ccc2c(c1)N(Cc1ccc(Cl)cc1)C(=O)c1ccccc1S2=O (centres undefined),0%,.,i,i,8%,.
CC(NC(=O)c1ccccc1F)c1nnc(SCC(=O)N2CCN(c3ccccc3)CC2)n1C (centres undefined),25µM*,0%,i,i,13%[9.22 µM],-1%
Cc1ccc(-c2cc(C)nc3nc(N)nn23)cc1,14µM*,-4%,i,i,-5%,0%
CCCOc1ccc(F)cc1-c1cc(C(=O)NCc2ccccc2)[nH]n1,-8%,.,i,i,?,0%
CN(C)C(=O)CSc1nc(-c2cccs2)c(-c2cccs2)[nH]1,.,-18%,i,i,2%,2%
COc1ccc(N2CC(NC(=O)/C=C\c3ccccc3)CC2=O)cc1OC (centres undefined),-1%,.,i,i,11%,.
O=C(NCc1ccccn1)c1cc(-c2ccccc2Cl)nc2ccccc12,-4%,-1%,i,.,20µM*,5%
Fc1cccc(Cc2c(-c3cccc(Br)c3)nc3ccc(Cl)cn23)c1,?,.,i,i,25µM*,-2%
COc1ccccc1C1CCN(C(=O)c2cccs2)CC1,-3%,0%,i,i,13µM*,-3%
O=S(=O)(Nc1ccc2c(c1)oc1ccccc12)N1CCCC1,?,0%,i,i,?,19%
COc1cccc([C@@H]2Nc3ccc(C(=O)O)cc3[C@@H]3C=CC[C@@H]32)c1OC,-26%,.,i,?,18µM*,.
CCC(=O)Nc1ccc(-c2nnc3c4ccccc4c(C)nn23)cc1,-11%,.,i,i,-4%,.
c1ccc2[nH]c(CNc3nc(N4CCOCC4)nc4c3ncn4-c3ccsc3)nc2c1,.,.,.,i,.,.
O=C(Nc1ccc2nc3n(c(=O)c2c1)CCCCC3)C(=O)Nc1ccccc1F,?,.,i,i,18%,.
Cc1ccc(Oc2c(C(F)(F)F)oc3c(CN4CCC(C)CC4)c(O)ccc3c2=O)cc1,0%,.,i,i,23%,.
COc1ccc2c(-c3ccccc3)cc(=S)[nH]c2c1,1%,-10%,i,i,?,-20%
CC(C)(C)c1ccc(C2=CC(c3ccccc3)n3ncnc3N2)cc1 (centres undefined),4%,.,i,i,23%,-7%
COCCn1c(=NC(=O)c2ccc3c(c2)OCO3)c(C#N)cc2c(=O)n3cccc(C)c3nc21,.,-1%,.,.,.,.
CCN1C(=O)/C(=C\c2nc3ccccc3c(=O)n2CC)c2ccccc21,.,-6%,i,i,13µM*,6%
N#Cc1c(N2CCOCC2)nc(-c2ccco2)c2c1CCCC2,35µM*,-1%,i,?,12%,19%
Cc1ccc(SCC(=O)Nc2ccc(O)c(-c3nc4cc(C)ccc4o3)c2)cc1,-2%,.,i,i,24%,.
Cc1c(C(=O)N(C)c2ccccc2)sc2nc(-c3ccc(F)cc3)cn12,-1%,.,i,i,35µM*,.
SMILES,ClpP mod,Mm-Cpn inhibitor,Abeta rescue,FUS suppressor,TDP43 rescue,aSyn yeast inh
O=C(CCSc1ccccc1)OCn1nnc2ccccc2c1=O,.,0%,?,i,-21%,28%
CC1CCN(c2ncnc3c2c(-c2ccccc2)cn3-c2ccc(Br)cc2)CC1,-3%,.,i,i,0%,.
Cc1cc(=O)oc2cc(OCC(=O)NCc3cccnc3)ccc12,25µM*,3%,i,i,15%,7%
O=[N+]([O-])c1cccc(-c2csc(Nc3ccccc3)n2)c1,.,-6%,i,i,-89%,-30%
Cc1ccc2c(c1)-c1c(c(C(=O)N3CCN(c4cc(C)ccc4C)CC3)nn1C)CS2,-1%,.,i,?,5%,.
O=C(Cc1ccc(S(=O)(=O)N2CCOCC2)s1)Nc1nc2c(s1)CCCC2,1%,-7%,i,8.9µM*,-22%,-9%
COc1ccc(-c2ccc(C#N)c(OC)n2)cc1,.,-2%,i,i,23%,2%
COc1ccc(CNC(=S)N/N=C(/C)c2ccccc2)cc1,0%,-21%,?,i,18µM*,-19%
CC1=C(C(=O)Nc2ccccc2)C(c2ccc3c(c2)OCO3)C2=C(CCCC2=O)N1 (centres undefined),-26%,1%,i,i,11%,2%
CNc1nc(N)c([N+](=O)[O-])c(Nc2ccccc2OC)n1,-2%,1%,i,i,2.5µM*,13%
CC(C)c1cc(-c2nc(-c3ccccc3)no2)n[nH]1,0%,.,i,i,-4%,.
CN(C)c1ccc(C=Nc2ccccc2C(N)=O)cc1,25µM*,-7%,i,i,11µM*,-12%
COc1cc(-c2nc3ccccn3c2NCC2CCCO2)ccc1O (centres undefined),25µM*,-11%,i,i,-17%,2%
Cn1cc(S(=O)(=O)c2ccccc2)c(=O)c2cc(F)c(N3CCOCC3)cc21,28µM*,-1%,i,i,5%,-4%
Cc1ccc(C)c(OCC(=O)NC2CCCCCC2)c1,11%,0%,i,i,11µM*,11%
Cc1cc2c(c(N)n1)c(=O)oc1ccccc12,40µM*,-22%,i,i,-10%,0%
Cc1cccc(N2CCN(Cc3cc(=O)oc4cc(C)ccc34)CC2C)c1 (centres undefined),0%,.,i,i,5%,.
Cc1ccc(S(=O)(=O)n2c(=O)oc3ccccc32)cc1,1%,1%,i,i,8.9µM*,11%
CC(=O)c1cccc(NC(=O)Nc2nnc(N3CCCC3)s2)c1,-1%,.,i,i,19%[9.22 µM],.
COC(=O)[C@]12C[C@H](CC(=O)N3CCN(C(=O)c4ccco4)CC3)C(=O)N(CCc3ccc(OC)c(OC)c3)C1=C[C@H](C(C)C)O[C@@H]2C1CC1,.,.,.,i,.,.
